Among the data in PubChem BioAssay (NCI) are growth values, retold here.

Assay in all cases: NCI-60 one-dose screen, 48 h (100 = growth as untreated, 0 = no growth, -100 = all killed)
One assay has as its system NCI-H23 lung. As to conditions: 10 µM unless noted.
Another assay relates to NCI-H226 lung. The following applies: 10 µM unless noted.
The next assay deals with NCI-H322M lung. The following applies: 10 µM unless noted.
The subject of another assay is HOP-62 NSCLC. The following applies: 10 µM unless noted.
For another assay, the system named is HOP-92 NSCLC. The following applies: 10 µM unless noted.
The next assay deals with A549/ATCC NSCLC. The following applies: 10 µM unless noted.
The next assay has as its system 786-0 renal. The following applies: 10 µM unless noted.
The test system of another assay is COLO 205 colon. As to conditions: 10 µM unless noted.
The test system of another assay is DU-145 prostate. The following applies: 10 µM unless noted.
The next assay relates to K-562 leukemia. As to conditions: 10 µM unless noted.
Another assay deals with MALME-3M melanoma. As to conditions: 10 µM unless noted.
The next assay concerns MDA-MB-231 breast. As to conditions: 10 µM unless noted.
The subject of a further assay is RXF 393 renal. As to conditions: 10 µM unless noted.
The next assay relates to SF-268 CNS. As to conditions: 10 µM unless noted.
A further assay concerns SF-295 CNS. As to conditions: 10 µM unless noted.
The subject of the next assay is SF-539 CNS. The following applies: 10 µM unless noted.
The next assay has as its system UACC-257 melanoma. The following applies: 10 µM unless noted.
The test system of a further assay is M14 melanoma. The following applies: 10 µM unless noted.
The test system of the next assay is NCI-H522 lung. The following applies: 10 µM.

Molecules are shown by their SMILES. Compounds without any hit were thinned out: in the full panel of roughly 83,000, 20% have a hit.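 Negative percent growth values reflect cell death: -40 means 40% of the cells present at the start died, and -100 means all died.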 Unmarked numbers belong to inactive results. Calls of active or inactive are those of the source. Rule for the calls: active = growth percent below 10; inactive = the rest.

Regarding `Cc1ccc2c(c1)C(=O)/C(=C\Nc1ccc(C(N)=O)cc1)C(O)O2` (stereo not drawn), the growth with NCI-H23 lung was 114%; with NCI-H226 lung, 154%; with NCI-H322M lung, 95.8%; with HOP-62 NSCLC, 88.3%; with HOP-92 NSCLC it was -17.9% (active); in the assay with A549/ATCC NSCLC, 114%. For the same molecule, the growth was 110% in the assay with 786-0 renal; 108% in the assay on COLO 205 colon; 107% with DU-145 prostate; 97.7% in the assay with K-562 leukemia; 86.7% in the assay with MALME-3M melanoma; 83.1% in the assay with MDA-MB-231 breast. Also, the growth with RXF 393 renal is 111%; with SF-268 CNS it was 82.8%; with SF-295 CNS it was 94%; with SF-539 CNS, 99.8%; with UACC-257 melanoma it was 118%.
With `O=C(CN1CCN(c2ccc(Cl)cc2)CC1)N1CCN(c2nnc(-c3ccc(Cl)cc3)c(-c3ccc(Cl)cc3)n2)CC1`, the growth in the assay on NCI-H23 lung is 85%; in the assay with NCI-H226 lung, 62%; in the assay on NCI-H322M lung it was 77.9%; in the assay with HOP-62 NSCLC, 103%; with HOP-92 NSCLC it was 60.1%; in the assay with A549/ATCC NSCLC, 15%. In addition, the growth is 80.6% in the assay on 786-0 renal; 90.8% with COLO 205 colon; 87% in the assay on DU-145 prostate; 33% in the assay with K-562 leukemia; 114% with MALME-3M melanoma; 95.1% in the assay with MDA-MB-231 breast. For the same molecule, the growth is 83.4% with SF-268 CNS, 82.3% in the assay on SF-295 CNS, 82.3% in the assay with SF-539 CNS and 74.3% in the assay on M14 melanoma.
Regarding `CCCCNCCCN(CCCC)CCCNCCCC`, the growth was 104% with NCI-H23 lung; 97.3% with NCI-H226 lung; 99.5% in the assay with NCI-H322M lung; 94.9% in the assay with HOP-62 NSCLC; 41.5% with HOP-92 NSCLC; 95.4% in the assay with A549/ATCC NSCLC. The growth in the assay with 786-0 renal was 103%; in the assay on COLO 205 colon it was 100%; with DU-145 prostate, 114%; in the assay with K-562 leukemia it was 102%; in the assay on MALME-3M melanoma it was 104%; with MDA-MB-231 breast, 90.1%. Also, the growth is 96.6% in the assay with RXF 393 renal; 110% in the assay with SF-268 CNS; 94.4% with SF-295 CNS; 103% in the assay on SF-539 CNS; 94.2% in the assay on M14 melanoma.
As to `CC(=O)c1ccccc1NC(=O)C(C)(c1ccccc1)c1ccccc1`, the growth in the assay with NCI-H23 lung was 82.7%; with NCI-H226 lung, 91%; in the assay on NCI-H322M lung it was 89.3%; in the assay on HOP-62 NSCLC, 40.4%; in the assay on HOP-92 NSCLC, 86.4%; with NCI-H522 lung, 77.3%. Moreover, the growth with 786-0 renal was 92.5%; in the assay on COLO 205 colon, 114%; in the assay on K-562 leukemia it was 72.5%; in the assay on MALME-3M melanoma, 83%; with MDA-MB-231 breast, 88.8%; in the assay on SF-268 CNS, 92.6%. Further, the growth in the assay on SF-295 CNS was 86.1%; with SF-539 CNS it was 105%; with UACC-257 melanoma it was 85.9%; in the assay on M14 melanoma it was 99.9%.
Consider `CC(C)CC1NC(=O)C(CCCN)NC(=O)C(C(C)C)NC(=O)C2CCCN2C(=O)C(Cc2ccccc2)NC(=O)C(CC(C)C)NC(=O)C(CCCN)NC(=O)C(C(C)C)NC(=O)C2CCCN2C(=O)C(Cc2ccccc2)NC1=O` (stereo not drawn), for which the growth in the assay on NCI-H23 lung is -75.9% (active); with NCI-H226 lung it was -59.7% (active); in the assay on NCI-H322M lung it was -65.5% (active); in the assay on HOP-62 NSCLC it was -86.5% (active); with HOP-92 NSCLC, -56.7% (active); in the assay with NCI-H522 lung, -80.7% (active). Also, the growth was -85.9% (active) in the assay on 786-0 renal; -90.2% (active) in the assay with COLO 205 colon; -52.5% (active) in the assay on DU-145 prostate; -53.1% (active) in the assay with K-562 leukemia; -76.3% (active) in the assay with MALME-3M melanoma; -54.4% (active) with MDA-MB-231 breast. Further, the growth was -65.7% (active) with RXF 393 renal; -85.4% (active) in the assay with SF-268 CNS; -77.4% (active) with SF-295 CNS; -82.5% (active) in the assay on SF-539 CNS; -72.9% (active) with UACC-257 melanoma; -63.8% (active) in the assay with M14 melanoma.
As to `CC(=O)N1N=C(c2ccc(Nc3ccnc4cc(Cl)ccc34)cc2)CC1c1ccc(Cl)cc1` (stereo not drawn), the growth in the assay with NCI-H23 lung was 67.8%; with NCI-H226 lung it was 75.2%; with NCI-H322M lung, 96.3%; in the assay with HOP-62 NSCLC it was 73.1%; with HOP-92 NSCLC, 35.4%; in the assay with NCI-H522 lung it was 24%. In addition, the growth was 62.5% in the assay with 786-0 renal; 85.5% in the assay with COLO 205 colon; 67.3% in the assay on DU-145 prostate; 19.1% in the assay on K-562 leukemia; 26.8% in the assay on MALME-3M melanoma; 72.7% in the assay with MDA-MB-231 breast. Further, the growth in the assay with RXF 393 renal is 42.3%; in the assay with SF-268 CNS, 53.3%; in the assay on SF-295 CNS, 15.4%; in the assay with SF-539 CNS it was 86.4%; in the assay on UACC-257 melanoma, 61.7%; with M14 melanoma it was 47.6%.
As for `Cc1ccc(NC(=O)c2sc3nc4c(cc3c2N)C(=O)CCC4)cc1`, the growth in the assay with NCI-H23 lung was 64.9%; in the assay with NCI-H226 lung it was 83.7%; in the assay on NCI-H322M lung it was 55.8%; with HOP-62 NSCLC, 114%; in the assay with HOP-92 NSCLC, 48.1%; with A549/ATCC NSCLC, 37%. Moreover, the growth was 94.5% in the assay on 786-0 renal; 23.9% in the assay on COLO 205 colon; 96.4% in the assay with DU-145 prostate; 53.1% in the assay with K-562 leukemia; 89.1% with MALME-3M melanoma; 78% in the assay on MDA-MB-231 breast. Also, the growth with RXF 393 renal was 108%; in the assay with SF-268 CNS, 110%; in the assay with SF-295 CNS, 47.1%; in the assay with SF-539 CNS, 93.5%; in the assay on UACC-257 melanoma it was 74%; in the assay on M14 melanoma, 85.3%.
Turning to `CN1CCC[C@@H]1CCO[C@](C)(c1ccccc1)c1ccc(Cl)cc1`, the growth in the assay with NCI-H23 lung is 79.9%; in the assay with NCI-H226 lung, 75.5%; with NCI-H322M lung it was 78.4%; in the assay with HOP-62 NSCLC, 75.2%; with HOP-92 NSCLC it was 51.6%; in the assay on NCI-H522 lung, 88%. Also, the growth in the assay on 786-0 renal was 66.5%; in the assay with COLO 205 colon, 20%; in the assay with DU-145 prostate it was 91.5%; with K-562 leukemia, 30.4%; in the assay with MALME-3M melanoma, 71.8%; in the assay with MDA-MB-231 breast, 88.7%. The growth in the assay with RXF 393 renal is 38.7%; in the assay on SF-268 CNS, 81.8%; in the assay on SF-295 CNS it was 63.2%; in the assay on SF-539 CNS it was 76.2%; with UACC-257 melanoma, 23.4%; in the assay on M14 melanoma it was 15.6%.
